Assay results: PubChem BioAssay AID624330 (Southern Research Specialized Biocontainment Screening …, 2012)
The campaign covered roughly 340,000 compounds. About 2,100 (0.62%) were called active.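 How the source made its calls: active means first-screen hits whose inhibition reached a set limit at any dose in the follow-up dose series; inconclusive means inhibition above the set first-screen limit but never retested; inactive means the rest.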 A selection follows. Measured potencies and affinities stand elsewhere.

Target: Rac GTPase-activating protein 1 (Homo sapiens) (UniProt Q9H0H5)
Sequence (Q9H0H5 whole entry, looked up): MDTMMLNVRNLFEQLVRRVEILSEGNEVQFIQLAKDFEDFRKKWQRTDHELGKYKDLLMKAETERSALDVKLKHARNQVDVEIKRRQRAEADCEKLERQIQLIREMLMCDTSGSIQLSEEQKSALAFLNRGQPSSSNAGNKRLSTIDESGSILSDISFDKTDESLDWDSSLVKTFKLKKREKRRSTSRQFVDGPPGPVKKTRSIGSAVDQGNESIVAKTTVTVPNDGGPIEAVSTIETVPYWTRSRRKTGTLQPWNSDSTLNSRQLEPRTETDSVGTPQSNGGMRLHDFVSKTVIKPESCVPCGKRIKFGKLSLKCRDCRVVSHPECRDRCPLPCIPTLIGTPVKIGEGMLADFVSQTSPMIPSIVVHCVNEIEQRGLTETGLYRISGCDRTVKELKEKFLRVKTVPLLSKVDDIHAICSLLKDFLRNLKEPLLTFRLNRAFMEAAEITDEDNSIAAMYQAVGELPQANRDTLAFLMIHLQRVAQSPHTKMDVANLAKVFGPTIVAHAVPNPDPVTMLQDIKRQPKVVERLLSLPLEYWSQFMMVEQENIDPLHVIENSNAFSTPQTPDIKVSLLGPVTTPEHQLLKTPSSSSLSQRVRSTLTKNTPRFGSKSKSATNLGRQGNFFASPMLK
Assay: MgcRacGAP GTPase-activating activity inhibitors, confirmation, biochemical, ADP Hunter fluorescence, primary and confirmatory (AID 624330);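 further: fluorescence reports GDP produced by GAP-driven GTP hydrolysis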
Details: MgcRacGAP-stimulated Rac1 GTP hydrolysis, at 30 µM, hits give high values, GST-tagged Rac1 F28L mutant substrate

inhibition, inactive:
Cc1ccc(C(=O)c2coc3ccc(O)c(Cl)c23)cc1 16%, CN(C)Cc1c(O)ccc2occ(C(=O)c3ccccc3)c12 6.64%, COc1ccc(NC(=O)COc2ccc3c(c2)OCO3)cc1 6.39%, COc1cccc(CN2CC(C(=O)NC3CCCCCC3)CCC2=O)c1 (stereo not drawn) 2.79%, CCN(CCNCC(O)COCc1ccc(Cl)cc1)c1cccc(C)c1 (stereo not drawn) 31.7%, CC(C)c1ccccc1OCC(O)CN(CC(O)COc1cccc2ccccc12)C(C)C (stereo not drawn) 4.64%, C=CCOc1ccc(C(=O)Nc2ncn[nH]2)cc1 4.62%, COc1ccc(NC(=O)C2CCCO2)cc1OC (stereo not drawn) 10.4%, COc1ccc([C@@H](OC)[C@@]2(Cc3ccc(O)cc3)N=C(N)N(C)C2=O)cc1 0.02%, COc1ccc(NC(=O)c2ccccc2NC(=O)C2CCCO2)cc1 (stereo not drawn) 10.5%, CC(=Nc1ccccc1)c1sc2ccccc2c1O 19.1%, CC(=Nc1ccc(C)cc1)c1sc2ccccc2c1O 2.37%, O=c1[nH]c(SCc2ccccc2)nc2ccsc12 6.38%, O=C(NCc1ccccc1)/C(=C\c1ccccc1)NC(=O)c1ccco1 6.99%, O=C(NCc1ccccc1)/C(=C/c1ccccc1)NC(=O)c1ccco1 2.6%, COc1ccc(NC(=S)N2CCNC(=O)C2CC(=O)Nc2ccc(C)cc2)cc1 (stereo not drawn) 15.2%, COc1ccc(Br)cc1/C=N/NC(=O)CN1CCCCC1 14.3%, COc1ccc(/C=N/NC(=O)CN2CCCC2)cc1 -0.98%, COc1cc(/C=N/NC(=O)CCN2CCN(c3ccccc3)CC2)cc(OC)c1OC 4.52%, O=C(CCN1CCN(C(c2ccccc2)c2ccccc2)CC1)N/N=C/c1ccc(O)cc1O 30.9%, COc1ccc(/C=N\NC(=O)CCN2CCN(c3ccccc3)CC2)cc1OC 7.5%, NNC(=O)CCN1CCN(C(c2ccccc2)c2ccccc2)CC1 -8.98%, O=C(CCN1CCCCC1)N/N=C/c1ccc(Br)cc1 7.98%, COc1ccc(OC)c(/C=N/NC(=O)CCN2CCN(C(c3ccccc3)c3ccccc3)CC2)c1 -2.42%, CN(C)CCN(Cc1ccco1)S(=O)(=O)c1csc(C(N)=O)c1 4.25%, O=C(c1ccccn1)N1CCN(C(=O)c2ccccn2)CC1 3.69%, O=C(c1ccc(OC2CCN(CCCc3ccccc3)CC2)cc1)N1CCCC1 3.48%, NC(=O)NCC1CC1 4.2%, O=C(OCC(=O)N1N=C(c2ccc(Cl)cc2)CC1c1ccco1)c1ccccc1O (stereo not drawn) 3.05%, CC[C@]12c3[nH]c4cc(-c5ccco5)ccc4c3CCN1C(=O)[C@@H](CC(=O)NC/C=C(\C)CCC=C(C)C)C[C@@H]2C(=O)N1CCN(C(=O)C2CC2)CC1 -1.48%, O=C1CSC(c2ccco2)N1 (stereo not drawn) 0.85%, O=C(O)C1CSC(c2ccncc2)N1 (stereo not drawn) 8.95%, COc1cc(C=C2C(=O)OC(C)(C)OC2=O)ccc1OCC(=O)Nc1ccccc1 4.19%, COc1ccc(/C=C2/C(=O)N(c3ccccc3)N=C2C)cc1Br 1.8%, C#CCOc1ccc(/C=C2/C(=O)N(c3cccc(C(=O)O)c3)N=C2C)cc1OC 31.7%, CC1=NN(c2ccccc2)C(=O)/C1=C/N(C)C 8.12%, COc1ccc(/C=C2/C(=O)N(c3ccccc3)N=C2C)cc1OC 17.9%, COc1ccccc1/C=C1/C(=O)N(c2ccc([N+](=O)[O-])cc2)N=C1C 4.92%, CCOc1cc(/C=C2\C(=O)N(CCC#N)N=C2C)ccc1OCC(N)=O 21.4%, CC1=NN(c2ccccc2)C(=O)/C1=C/C=C/c1ccccc1 6.5%, O=C(C1CCN(c2nnc(N3CCCC3=O)s2)CC1)N1CCN(c2cccc(C(F)(F)F)c2)CC1 7.18%, COC(=O)c1cccc2c(C(=O)O)cc(-c3ccccc3)nc12 3.38%, c1ccc2c(c1)ccc1nnc(SCc3ccc4c(c3)OCCO4)n12 3.92%, CC(=O)OC1CC2(C)C(CCC2(O)C(C)=O)C2CCC3C(Cl)C(=O)CCC3(C)C12 (stereo not drawn) 2.5%, COCC(=O)N1C[C@H]2CON(C)[C@H]2C[C@H]1c1cccc(-c2ccccc2OC)c1 15.1%, CCOP(=O)(OCC)c1ccc2c(c1)C(=O)c1ccccc1CC2 9.38%, CCOc1ncccc1C(=O)OCc1c(F)cccc1Cl -3.89%, CC(C)(C)C(=O)Nc1c2c(nn1-c1ccc(F)cc1)CSC2 11%, CCCc1ccc2oc(C(=O)NCCN3CCCC(C(N)=O)C3)c(C)c2c1 (stereo not drawn) -11.6%, COc1ccc2ccccc2c1CNCCCN1CCOCC1 5.19%, CN1CCN(/N=C/c2ccc(-c3ccccc3)cc2)CC1 13.1%, CN1CCN(/N=C/c2nc(-c3ccccc3Cl)n3ccccc23)CC1 21.2%, CC(C)(C)c1ccc(-c2nc(C=O)c3ccccn23)cc1 -4.54%, CSc1ccc(/C=N/N2CCN(C)CC2)cc1 11.3%, O=C(O)/C=C/c1nc(-c2ccccc2)n2ccccc12 16.7%, CN1CCN(/N=C/c2nc(-c3cccc([N+](=O)[O-])c3)n3ccccc23)CC1 12.2%, O=Cc1nc(-c2ccc(Cl)cc2)n2ccccc12 -3.25%, O=Cc1nc(-c2ccccc2Cl)n2ccccc12 3.46%, CSCC[C@H](NC(=O)C1CCC(CNC(=O)[C@@H]2CCCN2C(=O)OC(C)(C)C)CC1)C(=O)O (stereo partly drawn) 0.46%, Cc1ccccc1COCCN1CCN(S(=O)(=O)c2ccccc2)CCC1=O 12.5%, CC(C)Oc1ccc(C(=O)Nc2ccc([N+](=O)[O-])cc2)cc1 11.4%, Cc1cc(=O)oc2cc(NC(=O)c3ccccc3Cl)ccc12 9.35%, CCCc1c(C(=O)N/N=C/C=C/c2ccccc2)nnn1-c1nonc1N 15.9%, COc1ccc(OC(=O)c2cccc(S(=O)(=O)N3CCCC3)c2)cc1 15.8%, O=C(Oc1cccnc1)c1cc(S(=O)(=O)N2CCCCC2)ccc1Cl 2.68%, O=[N+]([O-])c1ccc(C2=Nn3c(Cn4nnc5ccccc54)nnc3SC2)cc1 10.3%, C=C(C)COc1ccc(-c2nc(N)ncc2Oc2ccccc2OCC)c(O)c1 10.4%, COc1cccc(Oc2cncnc2-c2ccc(OC)cc2O)c1 8.42%, CCOc1ccc(-c2[nH]ncc2Oc2ccccc2OCC)c(O)c1 6.69%, C=C(C)COc1ccc(-c2nc(N)ncc2Oc2ccc(OC)cc2)c(O)c1 -7.13%, CCOc1ccc(-c2nc(N)ncc2Oc2ccc(OC)cc2)c(O)c1 1.9%, COc1cccc(Oc2cnc(N)nc2-c2ccc(OC)cc2O)c1 6.49%, Cc1ccc(S(=O)(=O)N2CCOCC2)cc1C(=O)OCC(=O)NC1CCCC1 3.52%, CC(C)(C)NC(=O)NC(=O)COC(=O)CNC(=O)c1cccc(F)c1 0.76%, CCOC(=O)Cc1csc(NC(=O)CN2CCOCC2)n1 5.22%, O=C1NC2(CCc3ccccc32)C(=O)N1CCOc1ccc(Cl)cc1 (stereo not drawn) 2.47%, CCN(C1CCS(=O)(=O)C1)S(=O)(=O)c1ccc(Cl)s1 (stereo not drawn) 4.17%, CCOC(=O)C1=C(O)CSC1=Nc1cccc2ccccc12 1.02%, c1ccc2nc3ccccc3nc2c1 2.14%, COc1cccc(CN2CCN(C(=O)c3cccc4ccccc34)CC2)c1OC 17.9%, Cc1ccc(CN2CCN(C(=O)c3cccc4ccccc34)CC2)cc1 23.8%, Cc1cccc(CN2CCN(C(=O)c3cccc4ccccc34)CC2)c1 15.3%, COc1ccc(OC)c(CN2CCN(C(=O)c3cccc4ccccc34)CC2)c1 13.1%, Cc1cc(C)c(C)c(OCCCN(C)C)c1 17%, CSc1nnnn1-c1cccc(O)c1 -2.6%, Cc1cc(Cl)ccc1Oc1ncnc2onc(C)c12 4.86%, CCOCCCNC(=O)c1ccc(OC2CCN(C(C)=O)CC2)c(OC)c1 9.51%, COCc1cc(NCc2ccc(Cl)cc2)nc(C)n1 5.03%, COCc1cc(Sc2ccc(Cl)cc2)nc(C)n1 3.56%, CC(C)(C)c1ccc(C2=NC(=O)C(CC(=O)O)S2)cc1 (stereo not drawn) 10.5%, CN(C1=NC(=O)C(CC(=O)O)S1)c1ccc(O)cc1 (stereo not drawn) 2.49%, Cc1nn(CC(=O)NCC(C)c2ccccc2)c(=O)c2cc3occc3n12 (stereo not drawn) 10%, Cc1ccc(-c2csc3ncnc(SCC(=O)c4ccc5c(c4)OCCO5)c23)cc1 1.98%, CC1Cc2ccccc2N1C(=O)COc1ccc2c(c1)OCO2 (stereo not drawn) -12.8%, CC(=O)N1CCN(c2ccc(NCc3ccc(-c4ccc(Br)cc4)o3)cc2)CC1 5.41%, CC(=O)c1ccc(N2CCN(C(=S)NCc3ccco3)CC2)cc1 3.83%, CC(=O)N1CCN(c2ccc(NCc3ccc(-c4cccc(Cl)c4)o3)cc2)CC1 15%, CC(=O)N1CCN(c2ccc(NC(=O)c3ccco3)cc2)CC1 8.89%
